Assay outcomes (PubChem BioAssay)
Wnt bcat act – Wnt/beta-catenin pathway activators, primary screen, cell-based, plate reader, single point; Wnt/beta-catenin reporter cell assay, activator; activation, % at 9.35 µM; 1.2% of 300,000 active; AID 743398, 2014; in the data active = activation above about 30%, passing the limit was not always enough;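 note: 0% = neutral control wells and 100% = positive control wells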
TRPM1 prom inh – inhibitors of MITF-dependent TRPM1 promoter reporter, primary screen, cell-based, SK-MEL-5, single point, luciferase | SK-MEL-5 TRPM1 promoter luciferase, 24 h | inhibition, % at 12.5 µM | 0.83% of 330,000 active;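 active = mean inhibition across replicates of 60% or more, whatever share of single replicates reaches that level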
EWS-Fli inh – EWS/Fli-driven NR0B1 reporter inhibitors, primary screen, A673 cells, NR0B1 luciferase, luminescence, MLPCN library; viability-normalised; inhibition, % at 12.6 µM; 0.67% of 350,000 active; AID 651661, 2012;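 active = mean inhibition of at least 50% after viability correction, with every replicate also passing that limit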;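 note: firefly luciferase signal divided by Alamar Blue viability fluorescence both relative to DMSO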
esBAF inh – Bmi1 luciferase reporter increase in mESCs, primary screen, esBAF inhibitor project, mouse ES cells, Bmi1 luciferase knock-in, single point; 24 h; 100% = twice the neutral-well signal; reporter increase, % at 12.5 µM; 2% of 350,000 active; AID 602393, 2012; in the data active = activation above about 40%;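 note: 0% = median of the plate's neutral control wells and 100% = double that signal; a rise in the Bmi1 reporter signal indicates esBAF inhibition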
PAX8 inh HTS – inhibitors of PAX8-driven TPO luciferase reporter, primary screen, RMG-I cells, single concentration | SteadyGlo, 24 h | inhibition, % at 12.6 µM | 1.2% of 360,000 active | AID 652154, 2013;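 active = mean replicate inhibition at least 60% with every replicate also reaching 60%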;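 note: luciferase light reporting Pax8 driven TPO promoter activity; plate controls were median of neutral control wells for no effect and mitoxantrone controls for full effect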
MITF act – activators of MITF-driven TRPM1 promoter reporter, primary screen, cell-based, SK-MEL-5, luciferase, single point; SK-MEL-5 TRPM1-promoter luciferase, 24 h; % of positive control, neutral wells = 0; activation, % at 12.5 µM; 0.75% of 300,000 active; AID 588334, 2011;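 active = mean activation of at least 80% with every replicate also reaching 80%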;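 note: 0% = neutral control wells and 100% = parthenolide positive control wells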
The depositor's hits bear a star; ? = inconclusive; · = no result shown. The list is not random: actives were taken first. Their share in the collection is about 4%.

SMILES	Wnt bcat act	TRPM1 prom inh	EWS-Fli inh	esBAF inh	PAX8 inh HTS	MITF act
O=C(NC1CCC1)[C@H]1[C@H](CO)[C@H]2Cn3c(ccc(-c4ccncc4)c3=O)[C@@H]1N2Cc1cocn1	·	·	-7	2	-8	·
CCOC(=O)c1[nH]nc(C(=O)c2ccc(Br)cc2)c1O	·	-17	·	54*	·	·
COc1cccc(S(=O)(=O)N[C@H]2C=C[C@H](CC(=O)NCc3ccc(F)cc3)O[C@@H]2CO)c1	·	·	0	-3	-1	·
O=C(OCC(=O)N1CCc2ccccc2C1)c1c(F)cccc1Cl	55*	-112	-57	30	-186	115*
Cc1ccccc1-c1ccc2c(c1)O[C@@H](CN(C)Cc1ccncc1)[C@H](C)CN([C@H](C)CO)S2(=O)=O	·	·	66*	-10	·	·
CN(C)C(=O)[C@@H]1[C@@H](CO)[C@@H]2Cn3c(ccc(C4=CCCCC4)c3=O)[C@H]1N2Cc1ccccc1	·	·	1	-3	-5	·
CN(C(=O)CSc1nc2ccccc2o1)C1CCCCC1	57*	-90	-64	23	-203	?
O=C(COc1ccc(Cl)cc1)Nc1cnn(Cc2c(Cl)cccc2Cl)c1	·	-4	·	-1	·	2
CO[C@@H]1CN(C)C(=O)c2ccc(NC(=O)C3CC3)cc2OC[C@H](C)N(CCc2ccccc2)C[C@H]1C	·	·	·	·	24	·
CN(C)C(=O)C[C@H]1C[C@H]2c3cc(NC(=O)NC4CCCC4)ccc3O[C@H]2[C@@H](CO)O1	·	·	2	0	-21	·
O=C(C[C@@H]1C=C[C@@H](NC(=O)C2CC2)[C@@H](CO)O1)NCCCN1CCOCC1	·	·	1	-4	-9	·
CC(C)(C)OC(=O)[C@H](Cc1ccccc1)NC(=O)c1nc[nH]c1C(=O)N[C@@H](Cc1ccccc1)C(=O)OC(C)(C)C	-11	13	17	17	104*	-5
Cc1ccc(C(=O)CSc2nsc(C)c2C#N)cc1	·	-71	·	·	·	69
Cc1cc(OCc2nc(N)nc(N)c2-c2ccc(Cl)c(Cl)c2)ccc1[N+](=O)[O-]	-5	45	63*	·	44	·
C[C@H](CO)N1C[C@H](C)[C@H](CN(C)S(C)(=O)=O)Oc2c(NS(=O)(=O)c3ccccc3)cccc2C1=O	·	·	-7	0	·	·
O=C(C[C@H]1CC[C@H]2[C@@H](COC[C@H](O)CN2Cc2cocn2)O1)NCc1cccc(F)c1	·	·	0	-5	10	·
COc1ccc(-c2cc3onc(-c4c(Cl)cccc4Cl)c3c(=O)n2C)cc1	6	-19	-30	35	-35	20
COc1ccc(S(=O)(=O)N[C@@H]2CC[C@@H](CC(=O)NCCc3ccccc3)O[C@H]2CO)cc1	·	·	-2	0	-5	·
CCCNC(=O)C[C@@H]1CC[C@@H]2[C@H](COC[C@@H](O)CN2C(=O)Nc2ccc3c(c2)OCO3)O1	·	·	-66	8	-13	·
COc1ccc(NC(=O)N(C)C[C@@H]2Oc3c(NC(=O)c4ccc(-c5nccs5)cc4)cccc3C(=O)N([C@@H](C)CO)C[C@H]2C)cc1	·	·	-3	0	·	·
Brc1cccc(-c2nnc(-c3ccccc3)o2)c1	·	-43	·	·	·	44
COCC(=O)Nc1ccc2c(c1)[C@H]1C[C@@H](CC(=O)NCc3ccc(-c4ccccc4)cc3)O[C@@H](CO)[C@H]1O2	·	·	5	2	18	·
CC(C)(C)OC(=O)N1CCN(C(=O)Nc2ccc3c(c2)OCCO3)CC1	12	-2	-25	48*	-47	8
Cc1ccc(C(=O)CSc2nnc3ccccn23)c(C)c1	33*	-11	0	·	-41	12
O=C(N/N=C/C(Br)=C/c1ccccc1)c1ccccc1F	19	-75	-84	51*	-96	70
SMILES	Wnt bcat act	TRPM1 prom inh	EWS-Fli inh	esBAF inh	PAX8 inh HTS	MITF act
CO[C@H]1CN(C)C(=O)c2ccc(NC(=O)c3ccno3)cc2OC[C@@H](C)NC[C@H]1C	·	·	-8	1	-2	·
Cn1cnc([N+](=O)[O-])c1S(=O)(=O)c1cccc(Cl)c1	-15	18	23	·	83*	-15
CCc1nc(N)nc(N)c1-c1ccc(NCCN)c([N+](=O)[O-])c1	-4	18	45	·	-5	-14
Cc1noc(C)c1NC(=O)N(C)C[C@@H]1Oc2ccc(NC(=O)Nc3ccc(F)cc3)cc2CC(=O)N([C@@H](C)CO)C[C@@H]1C	·	·	-5	1	-16	·
CC(C)NC(=O)N(C)C[C@H]1Oc2c(NS(=O)(=O)c3ccccc3)cccc2C(=O)N([C@@H](C)CO)C[C@H]1C	·	·	-1	-5	-11	·
CN(C)CCNc1nc2sc3c(c2c(=O)n1Cc1ccccc1)CCCCC3	-7	4	26	-4	10	-4
Cc1cc(CNC(=O)c2ccc3nc(Cc4ccccc4F)oc3c2)nn1C	27	-99	-123	69*	-248	94*
